The values that follow come from article PMC7862700, “An all-to-all approach to the identification of sequence-specific readers for epigenetic DNA modifications on cytosine”.

What all share (assay): DAPPL (digital affinity profiling via proximity ligation, sequencing); 10 mM Tris-HCl pH 7.5, 50 mM NaCl, 1 mM DTT, 4% glycerol, room temperature, 30 min; GST-TFs on glutathione beads, 16-mer random dsDNA library, 0.1% formaldehyde crosslink after washing; high values mean tight binding
Common to all, as to conditions: protein: recombinant; tags: N-terminal GST; dsDNA, one strand shown

In one assay the target is T1, FLI1 (Homo sapiens, UniProt Q01543 1-452).
T1 sequence: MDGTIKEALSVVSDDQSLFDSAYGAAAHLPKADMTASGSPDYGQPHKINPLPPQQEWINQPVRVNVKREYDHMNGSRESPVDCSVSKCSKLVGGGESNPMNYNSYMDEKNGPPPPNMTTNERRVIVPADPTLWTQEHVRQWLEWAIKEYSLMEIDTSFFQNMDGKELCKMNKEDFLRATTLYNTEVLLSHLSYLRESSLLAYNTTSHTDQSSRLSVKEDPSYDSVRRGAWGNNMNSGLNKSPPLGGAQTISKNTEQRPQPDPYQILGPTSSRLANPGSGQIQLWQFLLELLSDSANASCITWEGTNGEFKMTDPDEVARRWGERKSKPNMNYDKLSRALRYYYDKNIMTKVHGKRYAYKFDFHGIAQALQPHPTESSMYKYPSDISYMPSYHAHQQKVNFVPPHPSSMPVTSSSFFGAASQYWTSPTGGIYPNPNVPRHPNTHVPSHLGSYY
The gist of the method:
(§1)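 Each value of binding signal is a hexamer's read frequency for a factor divided by the same hexamer's frequency in the tag-only sample. Barcoded, bead-captured GST fusions of human transcription factors made in yeast were pooled with that sample and incubated with 200 nmole of a random double-stranded 16-mer DNA library in Tris/NaCl/DTT/glycerol buffer at room temperature for 30 min. Washing, 0.1% formaldehyde crosslinking, proximity ligation, PCR and Illumina NextSeq500 sequencing followed.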

Another assay concerns the target T2, ELK1 (Homo sapiens, UniProt P19419 1-428).
T2 sequence: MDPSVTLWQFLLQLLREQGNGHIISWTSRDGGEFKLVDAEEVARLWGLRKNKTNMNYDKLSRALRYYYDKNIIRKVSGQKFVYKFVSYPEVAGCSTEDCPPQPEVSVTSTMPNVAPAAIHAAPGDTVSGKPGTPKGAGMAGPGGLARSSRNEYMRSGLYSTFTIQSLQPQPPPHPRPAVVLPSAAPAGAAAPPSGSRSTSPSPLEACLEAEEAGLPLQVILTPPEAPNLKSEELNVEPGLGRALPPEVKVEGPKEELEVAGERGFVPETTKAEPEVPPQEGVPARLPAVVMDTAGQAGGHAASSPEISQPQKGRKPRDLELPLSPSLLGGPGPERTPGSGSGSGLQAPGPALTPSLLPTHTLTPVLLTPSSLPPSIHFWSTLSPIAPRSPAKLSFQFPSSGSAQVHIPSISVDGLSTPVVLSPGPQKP
The gist of the method:
as §1

The target of a further assay is T3, GABPA (Homo sapiens, UniProt Q06546 1-454).
T3 sequence: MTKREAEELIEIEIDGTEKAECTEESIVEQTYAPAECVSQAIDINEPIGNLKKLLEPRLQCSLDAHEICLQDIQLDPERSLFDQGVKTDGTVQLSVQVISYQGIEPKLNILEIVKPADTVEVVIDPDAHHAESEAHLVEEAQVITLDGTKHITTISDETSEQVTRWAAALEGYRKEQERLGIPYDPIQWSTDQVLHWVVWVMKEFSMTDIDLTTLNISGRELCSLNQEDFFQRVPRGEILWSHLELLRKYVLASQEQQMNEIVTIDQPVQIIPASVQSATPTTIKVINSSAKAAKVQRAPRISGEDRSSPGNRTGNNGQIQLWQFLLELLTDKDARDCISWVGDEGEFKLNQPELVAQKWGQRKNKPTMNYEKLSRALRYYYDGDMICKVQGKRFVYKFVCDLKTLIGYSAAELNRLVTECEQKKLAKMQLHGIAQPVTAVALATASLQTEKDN
The gist of the method:
as §1

A further assay deals with T4, ERG (Homo sapiens, UniProt P11308 1-479).
T4 sequence: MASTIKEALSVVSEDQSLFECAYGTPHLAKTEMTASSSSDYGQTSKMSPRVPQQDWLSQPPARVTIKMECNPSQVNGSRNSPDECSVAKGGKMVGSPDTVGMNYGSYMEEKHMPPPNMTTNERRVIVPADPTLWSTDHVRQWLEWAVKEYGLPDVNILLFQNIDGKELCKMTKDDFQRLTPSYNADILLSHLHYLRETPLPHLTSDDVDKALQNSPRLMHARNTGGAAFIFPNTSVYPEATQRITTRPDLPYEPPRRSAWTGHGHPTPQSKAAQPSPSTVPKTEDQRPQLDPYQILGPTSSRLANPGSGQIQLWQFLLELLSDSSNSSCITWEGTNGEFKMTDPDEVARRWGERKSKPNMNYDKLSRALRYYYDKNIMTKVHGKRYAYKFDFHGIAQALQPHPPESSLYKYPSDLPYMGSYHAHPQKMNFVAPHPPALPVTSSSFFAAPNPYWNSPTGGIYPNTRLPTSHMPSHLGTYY
The method in brief: as §1

The target in a further assay is ELF1 (Homo sapiens, UniProt P32519 1-619). The method in brief: as §1
A further assay deals with T5, EHF (Homo sapiens, UniProt Q9NZC4 1-300).
T5 sequence: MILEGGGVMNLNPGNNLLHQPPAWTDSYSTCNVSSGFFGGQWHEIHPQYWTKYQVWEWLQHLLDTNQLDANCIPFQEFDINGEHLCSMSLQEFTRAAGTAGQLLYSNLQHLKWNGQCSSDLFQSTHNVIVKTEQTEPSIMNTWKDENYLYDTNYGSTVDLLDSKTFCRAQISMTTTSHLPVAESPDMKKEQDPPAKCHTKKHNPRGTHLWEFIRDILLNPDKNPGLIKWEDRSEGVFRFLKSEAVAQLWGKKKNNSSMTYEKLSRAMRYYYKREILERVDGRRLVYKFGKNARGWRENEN
The method in brief:
as §1

The target of another assay is SPI1 (Homo sapiens, UniProt P17947 1-270). The gist of the method: as §1
The target of another assay is SPIB (Homo sapiens, UniProt Q01892 1-262). The method in brief:
as §1

The next assay addresses T6, ELK3 (Homo sapiens, UniProt P41970 1-407).
T6 sequence: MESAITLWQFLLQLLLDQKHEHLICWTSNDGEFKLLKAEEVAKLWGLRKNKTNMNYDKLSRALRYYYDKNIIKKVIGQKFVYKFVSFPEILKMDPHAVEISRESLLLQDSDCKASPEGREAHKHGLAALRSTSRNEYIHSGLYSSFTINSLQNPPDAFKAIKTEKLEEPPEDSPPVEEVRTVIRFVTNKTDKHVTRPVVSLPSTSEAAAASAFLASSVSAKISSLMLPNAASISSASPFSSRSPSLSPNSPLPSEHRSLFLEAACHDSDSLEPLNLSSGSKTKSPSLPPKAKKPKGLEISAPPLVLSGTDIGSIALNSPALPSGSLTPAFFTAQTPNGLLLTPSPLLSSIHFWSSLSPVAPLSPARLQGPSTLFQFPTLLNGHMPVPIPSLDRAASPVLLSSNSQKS
The method in brief:
as §1

A further assay deals with T7, FEV (Homo sapiens, UniProt Q99581 1-238).
T7 sequence: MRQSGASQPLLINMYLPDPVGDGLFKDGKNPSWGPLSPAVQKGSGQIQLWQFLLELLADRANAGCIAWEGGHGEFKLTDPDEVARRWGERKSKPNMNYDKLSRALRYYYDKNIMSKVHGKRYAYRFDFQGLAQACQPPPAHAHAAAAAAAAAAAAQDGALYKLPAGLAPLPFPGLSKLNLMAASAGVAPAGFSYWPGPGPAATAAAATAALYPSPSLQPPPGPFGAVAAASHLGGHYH
The method in brief:
as §1

The target of another assay is ETV5 (Homo sapiens, UniProt P41161 1-510). The gist of the method: as §1
A further assay deals with T8, SPIC (Homo sapiens, UniProt Q8N5J4 1-248).
T8 sequence: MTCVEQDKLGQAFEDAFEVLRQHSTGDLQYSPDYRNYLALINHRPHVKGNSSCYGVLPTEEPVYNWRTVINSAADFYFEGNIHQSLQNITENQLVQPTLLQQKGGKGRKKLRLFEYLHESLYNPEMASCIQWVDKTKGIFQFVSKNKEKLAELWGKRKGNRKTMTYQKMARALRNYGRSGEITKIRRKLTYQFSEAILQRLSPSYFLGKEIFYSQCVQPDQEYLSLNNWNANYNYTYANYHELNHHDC
The gist of the method: as §1

The next assay deals with ELF4 (Homo sapiens, UniProt Q99607 1-663). The method in brief:
as §1

The target in the next assay is T9, ELK4 (Homo sapiens, UniProt P28324-2 1-405).
T9 sequence: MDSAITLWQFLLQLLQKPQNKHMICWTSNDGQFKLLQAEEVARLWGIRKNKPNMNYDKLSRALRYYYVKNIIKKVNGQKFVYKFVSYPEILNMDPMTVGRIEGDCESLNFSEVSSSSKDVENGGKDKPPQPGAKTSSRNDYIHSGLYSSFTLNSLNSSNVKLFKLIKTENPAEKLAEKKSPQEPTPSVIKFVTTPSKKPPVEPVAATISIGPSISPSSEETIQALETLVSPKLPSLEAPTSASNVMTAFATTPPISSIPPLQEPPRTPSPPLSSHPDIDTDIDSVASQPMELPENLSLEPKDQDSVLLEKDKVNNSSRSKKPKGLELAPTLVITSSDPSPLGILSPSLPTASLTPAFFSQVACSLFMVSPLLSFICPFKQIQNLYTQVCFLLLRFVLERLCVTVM
The gist of the method: as §1

A further assay concerns the target T10, ETV2 (Homo sapiens, UniProt O00321 1-342).
T10 sequence: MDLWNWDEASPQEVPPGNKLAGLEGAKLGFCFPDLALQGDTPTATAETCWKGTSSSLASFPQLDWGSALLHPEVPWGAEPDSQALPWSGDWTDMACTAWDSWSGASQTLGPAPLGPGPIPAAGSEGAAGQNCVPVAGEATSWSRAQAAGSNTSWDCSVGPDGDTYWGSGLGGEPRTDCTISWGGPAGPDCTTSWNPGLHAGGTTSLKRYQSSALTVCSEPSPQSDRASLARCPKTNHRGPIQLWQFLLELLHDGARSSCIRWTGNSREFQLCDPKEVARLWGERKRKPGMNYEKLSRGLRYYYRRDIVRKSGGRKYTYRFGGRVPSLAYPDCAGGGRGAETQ
The method in brief: as §1

Another assay has as its target T11, ELF3 (Homo sapiens, UniProt P78545 1-371).
T11 sequence: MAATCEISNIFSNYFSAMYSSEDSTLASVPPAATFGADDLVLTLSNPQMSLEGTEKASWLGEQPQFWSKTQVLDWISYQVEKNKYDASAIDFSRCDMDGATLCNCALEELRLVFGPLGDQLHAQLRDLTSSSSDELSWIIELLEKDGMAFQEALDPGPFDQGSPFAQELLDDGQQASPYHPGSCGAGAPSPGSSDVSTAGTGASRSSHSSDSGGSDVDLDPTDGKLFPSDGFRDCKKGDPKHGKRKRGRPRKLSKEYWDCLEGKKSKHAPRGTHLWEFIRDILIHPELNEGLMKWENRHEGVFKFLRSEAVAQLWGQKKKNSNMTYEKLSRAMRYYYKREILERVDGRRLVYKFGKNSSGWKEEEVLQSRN
The gist of the method:
as §1

A further assay has as its target ETV1 (Homo sapiens, UniProt P50549 1-477). The gist of the method: as §1

ETV1, sequence (P50549 whole entry): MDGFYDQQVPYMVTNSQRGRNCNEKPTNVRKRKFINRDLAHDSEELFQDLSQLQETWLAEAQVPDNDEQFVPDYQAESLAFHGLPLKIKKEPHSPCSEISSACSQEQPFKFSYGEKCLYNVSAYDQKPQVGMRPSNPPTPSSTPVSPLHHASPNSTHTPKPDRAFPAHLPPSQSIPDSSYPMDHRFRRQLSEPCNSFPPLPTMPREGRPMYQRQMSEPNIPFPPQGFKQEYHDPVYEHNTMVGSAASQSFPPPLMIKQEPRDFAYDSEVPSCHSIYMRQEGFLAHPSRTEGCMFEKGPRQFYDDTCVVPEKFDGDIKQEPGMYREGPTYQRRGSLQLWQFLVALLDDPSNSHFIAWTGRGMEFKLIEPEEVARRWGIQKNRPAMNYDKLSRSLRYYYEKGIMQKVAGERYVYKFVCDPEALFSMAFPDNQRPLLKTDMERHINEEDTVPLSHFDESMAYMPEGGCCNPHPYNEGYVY
ELF1, sequence (P32519 whole entry): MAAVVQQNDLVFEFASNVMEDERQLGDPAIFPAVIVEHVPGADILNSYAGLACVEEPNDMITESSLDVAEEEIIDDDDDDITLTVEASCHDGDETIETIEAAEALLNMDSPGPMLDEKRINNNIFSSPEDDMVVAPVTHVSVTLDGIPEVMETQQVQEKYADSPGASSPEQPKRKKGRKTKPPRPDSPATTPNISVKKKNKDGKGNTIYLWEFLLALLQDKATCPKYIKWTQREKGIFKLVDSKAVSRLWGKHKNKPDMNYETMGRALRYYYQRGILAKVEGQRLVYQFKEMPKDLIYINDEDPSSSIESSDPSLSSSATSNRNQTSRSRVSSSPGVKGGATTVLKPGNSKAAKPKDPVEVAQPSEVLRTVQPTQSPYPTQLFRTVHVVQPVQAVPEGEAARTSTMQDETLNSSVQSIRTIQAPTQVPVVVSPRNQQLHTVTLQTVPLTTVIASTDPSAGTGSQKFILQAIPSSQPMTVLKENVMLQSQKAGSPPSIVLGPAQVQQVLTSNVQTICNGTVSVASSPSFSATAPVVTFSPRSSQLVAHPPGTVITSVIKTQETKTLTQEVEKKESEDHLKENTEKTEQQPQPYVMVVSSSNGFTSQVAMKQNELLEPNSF
ETV5, sequence (P41161 whole entry): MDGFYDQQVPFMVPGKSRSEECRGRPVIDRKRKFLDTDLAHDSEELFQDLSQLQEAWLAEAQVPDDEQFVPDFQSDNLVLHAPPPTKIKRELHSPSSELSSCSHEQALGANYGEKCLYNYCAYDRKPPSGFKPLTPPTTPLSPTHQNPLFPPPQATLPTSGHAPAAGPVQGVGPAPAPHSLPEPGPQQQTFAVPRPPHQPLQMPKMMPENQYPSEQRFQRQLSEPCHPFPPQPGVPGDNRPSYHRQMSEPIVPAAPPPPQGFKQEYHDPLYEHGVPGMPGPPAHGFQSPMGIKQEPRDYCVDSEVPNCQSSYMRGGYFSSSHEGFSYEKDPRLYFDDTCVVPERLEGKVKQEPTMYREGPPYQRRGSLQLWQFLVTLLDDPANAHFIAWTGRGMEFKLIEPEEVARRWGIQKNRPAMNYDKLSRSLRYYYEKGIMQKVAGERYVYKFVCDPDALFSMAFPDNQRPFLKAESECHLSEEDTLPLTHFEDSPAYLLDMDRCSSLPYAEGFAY
ELF4, sequence (Q99607 whole entry): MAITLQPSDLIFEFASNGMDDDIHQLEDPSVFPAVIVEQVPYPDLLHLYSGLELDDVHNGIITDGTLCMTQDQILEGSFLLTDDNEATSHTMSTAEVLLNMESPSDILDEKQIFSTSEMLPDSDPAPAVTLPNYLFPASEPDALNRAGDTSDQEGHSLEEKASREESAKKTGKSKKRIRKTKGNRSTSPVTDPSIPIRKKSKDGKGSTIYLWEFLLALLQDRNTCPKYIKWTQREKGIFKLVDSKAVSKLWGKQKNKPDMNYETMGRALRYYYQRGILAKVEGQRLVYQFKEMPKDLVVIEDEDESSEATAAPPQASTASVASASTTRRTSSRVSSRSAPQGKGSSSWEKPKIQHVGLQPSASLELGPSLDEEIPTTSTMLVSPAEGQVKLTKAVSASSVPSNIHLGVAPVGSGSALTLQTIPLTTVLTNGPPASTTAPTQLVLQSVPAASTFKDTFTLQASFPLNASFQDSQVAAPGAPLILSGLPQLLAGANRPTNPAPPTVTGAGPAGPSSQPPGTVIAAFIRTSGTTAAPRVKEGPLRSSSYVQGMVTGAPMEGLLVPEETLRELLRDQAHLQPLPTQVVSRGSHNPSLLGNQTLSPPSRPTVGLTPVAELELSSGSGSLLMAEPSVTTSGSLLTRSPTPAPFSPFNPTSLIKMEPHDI
SPIB, sequence (Q01892 whole entry): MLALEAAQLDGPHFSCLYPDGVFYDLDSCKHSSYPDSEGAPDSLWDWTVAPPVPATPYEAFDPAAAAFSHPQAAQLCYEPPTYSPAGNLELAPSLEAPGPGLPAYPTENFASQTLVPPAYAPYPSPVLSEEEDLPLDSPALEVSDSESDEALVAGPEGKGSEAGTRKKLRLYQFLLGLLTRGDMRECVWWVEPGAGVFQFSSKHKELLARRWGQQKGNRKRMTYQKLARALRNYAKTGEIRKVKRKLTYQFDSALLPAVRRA

Take CTGACG: the binding signal in the assay with FLI1 is 1.19 fold enrichment (6-mer frequency, TF over GST control); with ELK1, 1.09 fold enrichment (6-mer frequency, TF over GST control); in the assay with GABPA, 1.23 fold enrichment (6-mer frequency, TF over GST control); with ERG, 1.06 fold enrichment (6-mer frequency, TF over GST control); with ELF1 it was 1.16 fold enrichment (6-mer frequency, TF over GST control); in the assay with EHF, 1.01 fold enrichment (6-mer frequency, TF over GST control). For the same sequence, the binding signal is 1.06 fold enrichment (6-mer frequency, TF over GST control) with SPI1; 1.13 fold enrichment (6-mer frequency, TF over GST control) with SPIB; 1.03 fold enrichment (6-mer frequency, TF over GST control) with ELK3; 1.11 fold enrichment (6-mer frequency, TF over GST control) with FEV; 1.2 fold enrichment (6-mer frequency, TF over GST control) with ETV5; 1.13 fold enrichment (6-mer frequency, TF over GST control) in the assay with SPIC. In addition, the binding signal with ELF4 was 1.06 fold enrichment (6-mer frequency, TF over GST control); with ELK4, 1.11 fold enrichment (6-mer frequency, TF over GST control); in the assay with ETV2 it was 1.35 fold enrichment (6-mer frequency, TF over GST control); with ELF3, 1.05 fold enrichment (6-mer frequency, TF over GST control); in the assay with ETV1, 1.09 fold enrichment (6-mer frequency, TF over GST control).
